Screening data (PubChem)
A selection: hits, their analogues and other compounds. The true share with any hit is near 9.3%.
ELG1 repair inh = blocks ELG1-dependent DNA repair in HEK293T cells; HEK293T ELG1-luciferase reporter, luminescence, 16 h; DNA damage induced by 5-fluorouridine; Potency, µM (highest dose often 46.1 µM), hits mostly inhibitors; 330,000 tested, 2.3% active; AID 504467; also: nearly all actives have a fitted effect of over 55% in size
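In this reporter screen, reduction of luminescence relative to DMSO vehicle indicated activity. Compounds and 5-fluorouridine were added together to 2,000 cells per well, incubated for 16 hr at 37 °C, then developed with ONE-Glo.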
SMN2 splice up = SMN2 splice variant enhancement; HEK293 SMN2-luciferase splicing reporter, luminescence, 30-36 h; Potency, µM (doses to about 46.1 µM), usual class: activators; 210,000 tested, 2.8% active; AID 1458; also: nearly all actives have a fitted effect of over 55% in size
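HEK293 cells carry an SMN2 […]–luciferase reporter in which exon 7 inclusion puts luciferase in frame. Cells were plated 10-12 h before compound addition, then incubated 30-36 h at 37C. ONE-Glo luminescence was read; sodium butyrate at 4.5 mM final served as control.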
ELG1 genotoxic = inducers of genotoxicity in HEK293T ELG1-luciferase cells | HEK293T ELG1-luciferase reporter, luminescence, 16 h | Potency, µM (titrated, usually from 46 µM), actives largely listed as activators | 330,000 tested, 1.3% active; also: nearly all actives have a fitted effect of over 60% in size
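Screening used a luciferase reporter fused to human ELG1 in HEK293T cells. Luminescence was read on a CCD plate imager after 16 hr exposure and 30 min ONE-Glo incubation.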
FLuc counter = counter-screen for miR-21 project: firefly luciferase inhibitors or activators | P08659 | purified FLuc, Km substrates, luminescence inhibition | Potency, µM (doses to about 57.5 µM), hits mostly inhibitors | 360,000 tested, 6.9% active | AID 588342; also: nearly all actives have a fitted effect of over 55% in size
Target sequence (P08659 whole entry, looked up): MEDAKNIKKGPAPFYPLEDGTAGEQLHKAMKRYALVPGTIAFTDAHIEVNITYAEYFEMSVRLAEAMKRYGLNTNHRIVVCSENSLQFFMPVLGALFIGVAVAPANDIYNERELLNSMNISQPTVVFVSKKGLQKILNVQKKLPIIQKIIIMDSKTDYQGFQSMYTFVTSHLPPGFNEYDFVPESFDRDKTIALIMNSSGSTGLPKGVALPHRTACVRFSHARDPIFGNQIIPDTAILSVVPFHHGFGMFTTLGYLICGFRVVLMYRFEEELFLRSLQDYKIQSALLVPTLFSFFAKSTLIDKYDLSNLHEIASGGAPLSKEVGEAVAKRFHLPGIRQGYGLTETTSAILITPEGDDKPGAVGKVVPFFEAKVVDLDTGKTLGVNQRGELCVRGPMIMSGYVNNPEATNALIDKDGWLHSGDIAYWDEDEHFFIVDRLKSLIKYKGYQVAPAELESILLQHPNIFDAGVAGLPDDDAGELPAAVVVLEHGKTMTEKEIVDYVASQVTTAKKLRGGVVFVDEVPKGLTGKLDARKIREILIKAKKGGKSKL
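Purified P. pyralis luciferase (10nM final) with 10uM D-luciferin and 10uM ATP (Km levels) in 50mM Tris acetate pH 7.5, 10mM Mg acetate, 0.01% Tween-20, 0.05% BSA; qHTS 6-point titration, ~60 µM downward; luminescence read.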
NPC1 promoter act = activates the NPC1 promoter | 320,000 tested, 2.4% active | Potency, µM (series often up to 9.22 µM), hits mostly activators | Huh7 NPC1 promoter luciferase reporter, 24 h | AID 485313; also: nearly all actives have a fitted effect of over 60% in size
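Readout is luciferase luminescence, reflecting NPC1 promoter activation in stably transfected Huh7 cells after 24 h compound exposure at 37 °C in reduced-serum medium with 10% FBS.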
Rab9 promoter act = activators of Rab9 promoter; Huh7 Rab9 promoter-luciferase reporter, luminescence, 24 h; Potency, µM (doses to about 9.22 µM), actives largely listed as activators; 320,000 tested, 2.8% active; also: nearly all actives have a fitted effect of over 60% in size
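Stable Rab9-luc Huh7, 1500 cells/well, 2 h settle; cmpd in DMSO, 24 h, 37 °C/5% CO2; luciferase reagent 10 min RT; luminescence.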
Numbers stand for hits; n = inactive; u = inconclusive; x = no result given; [ ] = another dose, or the depositor's remark. Calls follow the shape of the dose curve; as a rule, active = well fitted curve in the direction sought with a large enough effect; inconclusive = small, poorly fitted or top-dose-only effect, or another doubt; inactive = no such curve, though single readings can be large; an effect the other way counts as inactive or inconclusive.

SMILES	ELG1 repair inh	SMN2 splice up	ELG1 genotoxic	FLuc counter	NPC1 promoter act	Rab9 promoter act
NC(=O)c1ccccc1NC(=O)Nc1cccc(Cl)c1	n	n	n	15µM	n	n
CC(C)(C)NC(=S)N/N=C\c1ccc(-c2ccc([N+](=O)[O-])cc2)o1	21µM	x	n	u	n	n
O=C1CC(C(=O)O)S/C(=N\N=C\c2ccc(Br)cc2)N1 (stereo unspecified)	n	x	n	16.9µM	n	n
S=C(Nc1ccc2c(c1)OCCO2)Nc1ccc2c(c1)OCO2	u	u	u	17µM	u	4µM
O=C(CC1C(=O)N(c2ccccc2)C(=O)N1C1CCCCC1)Nc1ccccc1 (stereo unspecified)	n	n	n	n	n	n
CC1CCN(c2ccc(-c3cccc(NS(=O)(=O)c4ccc(F)cc4F)c3)nn2)CC1	x	x	x	1.7µM	x	x
CCN(CC)S(=O)(=O)c1ccc2c(c1)nc(CCC(=O)Nc1ccc(N3CCOCC3)cc1)n2C	n	n	n	17µM	n	n
Cc1sc2nc3ccc(N4CCCC4)nn3c(=O)c2c1C	n	x	n	12µM	u	n
O=C(Nc1ccc2c(c1)OCO2)Nc1ccc(F)cc1F	u	x	u	6µM	1.4µM	1.4µM
Cc1ccc(C)c2[nH]c(=O)c(CN(CCN3CCOCC3)Cc3nnnn3CC3CCCO3)cc12 (stereo unspecified)	16µM	n	n	n	n	n
Fc1ccc(-c2ccc(Nc3cccc(F)c3)nn2)cc1	u	x	n	u	u	u
O=C(Cn1nc(-c2ccccc2)nc1-c1ccccc1)N1CCOCC1	n	n	n	n	n	n
O=C(Nc1ccccc1C(=O)O)c1cccc(NC(=O)c2ccc(Br)o2)c1	n	n	n	19µM	n	n
Cc1ccc(NC(=O)c2sc3ccccc3c2Cl)cc1	x	8.9µM	x	1.2µM	x	x
COc1ccc(-n2nc(C(=O)NCC(=O)N3CCN(C)CC3)c3ccccc3c2=O)cc1	n	x	n	15µM	n	n
Cc1[nH]n(-c2ccccc2)c(=O)c1N=Nc1nccs1	u	n	n	19µM	n	n
CCOC(=O)c1cc(-c2ccccc2)sc1NC(=O)C(C)Sc1nnc(N)s1 (stereo unspecified)	23µM	n	n	n	n	n
O=C(O)c1ccc(N=c2oc3cc(O)ccc3cc2C(=O)NCc2ccccc2)cc1	u	n	n	u	n	n
O=C(NNC(=O)c1ccc2ccccc2c1O)c1cccs1	u	x	n	27µM	n	n
COc1ccccc1-c1ccc(SCC(=O)N2CCOCC2)nn1	n	n	n	n	n	n
Cc1cc2nc(-c3ccc(SCc4ccc(C#N)cc4)nc3)[nH]c2cc1C	u	n	n	5.4µM	n	n
Cc1ccc(NC(=O)c2cccnc2)cc1C	u	x	u	u	n	u
CC(C)Cc1nnc(NC(=O)Nc2ccccc2)s1	u	11.2µM	u	16.9µM	u	3.16µM
COc1ccc(C)cc1NC(=O)CN1C(=O)CCc2cc(S(=O)(=O)N3CCOCC3)ccc21	x	x	x	n	x	x
COc1ccc(NC(=O)c2c(NC(=O)COc3ccccc3)sc3c2CCCCC3)cc1	x	n	x	n	x	x
SMILES	ELG1 repair inh	SMN2 splice up	ELG1 genotoxic	FLuc counter	NPC1 promoter act	Rab9 promoter act
CN(CC(=O)Nc1ccc(Cl)c(Cl)c1)C(=O)CNC(=O)Cc1ccccc1	n	x	n	n	n	n
COc1ccc(NC(=O)c2onc(C)c2Cl)cc1	u	x	u	15.1µM	3.55µM	3.16µM
O=C(CSc1nc2ccccc2c(=O)n1CCCN1CCOCC1)Nc1ccccc1OC(F)F	u	x	n	x	x	x
COCCNC(=O)CN1C(=O)c2cccnc2Sc2ccccc21	x	x	x	n	x	x
COC(=O)c1sc(NC(=S)NC(=O)c2ccccc2Cl)nc1C	u	n	u	6.7µM	u	u
COc1ccc(C(=O)Nc2cc(OC)nc(OC)n2)cc1	u	7.94µM	u	4.26µM	2.24µM	0.794µM
COc1c(OC(C)=O)ccc(/C=N\NC(=O)c2ccc(Br)cc2)c1[N+](=O)[O-]	u	x	n	n	n	n
CCCCN(C)C(=O)c1nc2ccccn2c1CN1CCN(C(=O)c2cccs2)CC1	n	x	n	n	n	n
